{
  "source": "paper PMC4336329",
  "about": "(PLoS ONE, 2015)",
  "note": "Screen size: about 310,000 compounds; about 14,000 (4.5%) showed an effect of 50% or more. Effects have a minus sign here. What follows is part of a selection rich in strong results, with near analogues and random picks from the rest.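 Further: peak tail current of the secondary pulse compared with the same well before compound.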",
  "data": [
    {"biological_target": "human ether-à-go-go-related gene (hERG) potassium channel (human, UniProt Q12809)", "sequence (Q12809 whole entry, looked up)": "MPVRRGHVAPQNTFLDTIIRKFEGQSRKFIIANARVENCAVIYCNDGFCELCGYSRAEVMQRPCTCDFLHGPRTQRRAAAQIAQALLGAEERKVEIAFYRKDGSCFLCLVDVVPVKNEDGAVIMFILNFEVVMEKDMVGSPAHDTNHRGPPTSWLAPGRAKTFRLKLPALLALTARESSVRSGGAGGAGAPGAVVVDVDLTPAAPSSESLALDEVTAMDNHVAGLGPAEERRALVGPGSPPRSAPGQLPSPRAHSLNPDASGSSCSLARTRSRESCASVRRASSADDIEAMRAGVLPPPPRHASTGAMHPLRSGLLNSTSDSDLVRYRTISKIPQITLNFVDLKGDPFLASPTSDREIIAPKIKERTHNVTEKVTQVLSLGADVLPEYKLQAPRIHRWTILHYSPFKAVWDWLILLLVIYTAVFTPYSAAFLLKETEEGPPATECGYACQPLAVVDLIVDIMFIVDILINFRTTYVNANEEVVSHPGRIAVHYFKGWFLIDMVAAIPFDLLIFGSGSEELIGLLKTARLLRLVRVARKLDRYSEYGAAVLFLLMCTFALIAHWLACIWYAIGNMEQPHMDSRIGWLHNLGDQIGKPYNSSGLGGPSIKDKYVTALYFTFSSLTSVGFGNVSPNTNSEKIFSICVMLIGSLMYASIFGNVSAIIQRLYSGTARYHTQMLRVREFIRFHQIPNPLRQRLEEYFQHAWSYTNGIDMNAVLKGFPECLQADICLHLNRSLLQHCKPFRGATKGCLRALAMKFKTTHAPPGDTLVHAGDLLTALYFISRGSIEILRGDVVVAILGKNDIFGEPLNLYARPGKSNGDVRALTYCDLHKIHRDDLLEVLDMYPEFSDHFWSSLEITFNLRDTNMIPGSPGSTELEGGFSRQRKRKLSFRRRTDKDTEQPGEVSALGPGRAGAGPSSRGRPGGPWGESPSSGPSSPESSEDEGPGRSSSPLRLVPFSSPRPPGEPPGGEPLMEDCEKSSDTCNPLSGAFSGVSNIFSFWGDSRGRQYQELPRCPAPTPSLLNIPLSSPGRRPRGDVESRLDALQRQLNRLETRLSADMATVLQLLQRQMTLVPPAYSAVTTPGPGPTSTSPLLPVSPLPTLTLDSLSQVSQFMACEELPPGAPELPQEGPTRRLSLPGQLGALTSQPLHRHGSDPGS", "assay": "primary screen, population patch clamp on CHO cells stably expressing hERG; higher = less effect of the substance", "units": {"hERG current change (%, negative = inhibition) at 10uM": "%"}, "values": [
      {"smiles": "Cc1cccc(OCC(=O)N2CCN(C(=O)CCC3CCCC3)CC2)c1", "hERG current change (%, negative = inhibition) at 10uM": -37.3},
      {"smiles": "CCS(=O)(=O)NCC(c1cccnc1)N1CCN(c2ccc(F)cc2)CC1", "note": "(stereo not drawn)", "hERG current change (%, negative = inhibition) at 10uM": -7.91},
      {"smiles": "Cc1ccc(Nc2c(-c3ccccn3)nc3cccc(C)n23)cc1", "hERG current change (%, negative = inhibition) at 10uM": 10.1},
      {"smiles": "CCOc1ccc(S(=O)(=O)N2CCN(CC(O)COc3cccc([N+](=O)[O-])c3)CC2)cc1", "note": "(stereo not drawn)", "hERG current change (%, negative = inhibition) at 10uM": -65.5},
      {"smiles": "CC1CCN(CCCNC(=O)CN2C(=O)CSc3ccc(S(=O)(=O)N4CCOCC4)cc32)CC1", "hERG current change (%, negative = inhibition) at 10uM": 6.31},
      {"smiles": "Cc1ccc(N2C(=O)c3ccccc3C2(O)c2ncc[nH]2)cc1", "note": "(stereo not drawn)", "hERG current change (%, negative = inhibition) at 10uM": 15},
      {"smiles": "CC(=O)Nc1ccc(Nc2cc(C)nc3ccccc23)cc1", "hERG current change (%, negative = inhibition) at 10uM": -7.21},
      {"smiles": "O=C(/C=C/c1ccccc1[N+](=O)[O-])N1CCN(C(=O)c2ccco2)CC1", "hERG current change (%, negative = inhibition) at 10uM": -45.6},
      {"smiles": "CCOC(=O)N1CCN(C(=O)C(CC(C)C)NS(=O)(=O)c2ccc3c(c2)oc(=O)n3C)CC1", "note": "(stereo not drawn)", "hERG current change (%, negative = inhibition) at 10uM": -12.4},
      {"smiles": "COc1ccccc1OCC(=O)Nc1ccccc1C(=O)N1CCCCC1", "hERG current change (%, negative = inhibition) at 10uM": 11.6},
      {"smiles": "COc1ccccc1N1CCN(CC(O)COc2cccc3ccccc23)CC1.Cl.O", "note": "(stereo not drawn)", "hERG current change (%, negative = inhibition) at 10uM": -61},
      {"smiles": "Cc1ccccc1-n1c(-c2ccc([N+](=O)[O-])cc2)nc2ccccc2c1=O", "hERG current change (%, negative = inhibition) at 10uM": -0.532},
      {"smiles": "Cc1cccc(C)c1NC(=O)CN(C)C(=O)c1ccc(-n2cncn2)c([N+](=O)[O-])c1", "hERG current change (%, negative = inhibition) at 10uM": -6.43},
      {"smiles": "CN(C)c1cc(C(F)(F)F)nc(-c2ccccn2)n1", "hERG current change (%, negative = inhibition) at 10uM": -0.728},
      {"smiles": "O=C(NC(CO)Cc1ccccc1)c1ccccc1", "note": "(stereo not drawn)", "hERG current change (%, negative = inhibition) at 10uM": -10.5},
      {"smiles": "CC(Oc1ccc(Cl)cc1Cl)C(=O)OCC(=O)c1c(N)n(C)c(=O)n(C)c1=O", "note": "(stereo not drawn)", "hERG current change (%, negative = inhibition) at 10uM": -71.2},
      {"smiles": "CC(=O)NNC(=O)CCn1c2c(c3ccccc31)CCCC2", "hERG current change (%, negative = inhibition) at 10uM": 9.01},
      {"smiles": "COC(=O)CSc1ncnc2c(C)csc12", "hERG current change (%, negative = inhibition) at 10uM": 3.11},
      {"smiles": "NS(=O)(=O)c1ccc(Oc2ccc(S(N)(=O)=O)cc2)cc1", "hERG current change (%, negative = inhibition) at 10uM": 0.75},
      {"smiles": "CN(Cc1ccccc1OCCO)CC1CCCN(CCc2ccc(Cl)cc2)C1", "note": "(stereo not drawn)", "hERG current change (%, negative = inhibition) at 10uM": -66.9},
      {"smiles": "COc1cc2[nH]c3c(=O)n(CCN4CCCCC4)cnc3c2cc1OC", "hERG current change (%, negative = inhibition) at 10uM": 6.02},
      {"smiles": "CNC(=O)N1c2ccccc2NC(=O)CC1C", "note": "(stereo not drawn)", "hERG current change (%, negative = inhibition) at 10uM": 9.32},
      {"smiles": "Cc1cc2cc(CNC(=O)Nc3ccc(Cl)c(Cl)c3)ccc2n1C", "hERG current change (%, negative = inhibition) at 10uM": 2.71},
      {"smiles": "CCOc1ccccc1CN1CCN(CC2=Cc3cc(OC)ccc3OC2)CC1CCO", "note": "(stereo not drawn)", "hERG current change (%, negative = inhibition) at 10uM": -83.3},
      {"smiles": "O=C1c2cccc3c([N+](=O)[O-])ccc(c23)C(=O)N1c1ccc(Cl)cn1", "hERG current change (%, negative = inhibition) at 10uM": 0.201},
      {"smiles": "CN1CCc2nc3ccc(F)cc3c(C(N)=O)c2C1.Cl", "hERG current change (%, negative = inhibition) at 10uM": -4.4},
      {"smiles": "CCn1nc(C)c(CN2CCN(Cc3ccc(OC)c(C)c3C)C(CCO)C2)c1C", "note": "(stereo not drawn)", "hERG current change (%, negative = inhibition) at 10uM": -45.8},
      {"smiles": "Cc1ccc(S(=O)(=O)N2CCCC2)cc1C(=O)N1CCN(Cc2ccccc2)CC1", "hERG current change (%, negative = inhibition) at 10uM": -8.29},
      {"smiles": "CC(CNC(=O)Cn1ccc2cc(S(=O)(=O)N3CCCC3)ccc21)c1ccccc1", "note": "(stereo not drawn)", "hERG current change (%, negative = inhibition) at 10uM": -9.17},
      {"smiles": "COc1cccc(C(=O)Nc2cccc(NC(C)=O)c2)c1", "hERG current change (%, negative = inhibition) at 10uM": -8.39},
      {"smiles": "Cc1ccc(C(=O)N(C)CCOc2ccccc2)cc1S(=O)(=O)N1CCOCC1", "hERG current change (%, negative = inhibition) at 10uM": -15.6},
      {"smiles": "CCO.Cc1nn(-c2ccccn2)c2c1C(c1ccsc1)C1=C(CCCC1=O)N2", "note": "(stereo not drawn)", "hERG current change (%, negative = inhibition) at 10uM": -16.1},
      {"smiles": "O=S(=O)(N1CCOCC1)N1CCCN(S(=O)(=O)N2CCOCC2)CC1", "hERG current change (%, negative = inhibition) at 10uM": 5.76},
      {"smiles": "CCOC(=O)C1(Cc2cccc(F)c2)CCN(CCCn2cccn2)CC1", "hERG current change (%, negative = inhibition) at 10uM": -74.6},
      {"smiles": "Cc1ccc(-c2noc(CCC(=O)NCC3CCCO3)n2)cc1", "note": "(stereo not drawn)", "hERG current change (%, negative = inhibition) at 10uM": 2},
      {"smiles": "CC1CN(c2nnnn2-c2ccccc2)CC(C)O1", "note": "(stereo not drawn)", "hERG current change (%, negative = inhibition) at 10uM": -23.1},
      {"smiles": "O=S(=O)(c1ccc(N2CCN(Cc3ccc4c(c3)OCO4)CC2)nc1)N1CCOCC1", "hERG current change (%, negative = inhibition) at 10uM": -32.1},
      {"smiles": "CCCC(=O)Nc1cccc(NC(=O)c2cccc([N+](=O)[O-])c2C)c1", "hERG current change (%, negative = inhibition) at 10uM": -12.8},
      {"smiles": "Cc1ncc(C(=O)O)c(C(=O)O)c1N", "hERG current change (%, negative = inhibition) at 10uM": 13.4},
      {"smiles": "O=C1CC2(CCN(C(=O)c3ccc(Br)cc3)CC2)Oc2ccccc21", "hERG current change (%, negative = inhibition) at 10uM": -73.5},
      {"smiles": "CN1CCN(CC(=O)Nc2c(C(=O)C3CC3)oc3ccccc23)CC1", "hERG current change (%, negative = inhibition) at 10uM": -52.4},
      {"smiles": "COc1ccc(C(=O)N2CCC(n3nccc3NC(=O)C3CC3)CC2)cc1F", "hERG current change (%, negative = inhibition) at 10uM": -26.8}
    ]}
  ]
}
